Compounds with a hit are over-represented: about 3.5% of the library has one in this group of screens.
BoNT-A LC inh2 = inhibitors of Botulinum neurotoxin A light chain protease; multiplex microsphere protease substrate cleavage, flow cytometry; inhibition, % at 10 µM; 0.17% of 360,000 active; note: plate controls were buffer without enzyme for full effect and enzyme alone for no effect
3CLpro inhibitor = SARS-CoV 3CLpro protease inhibition; P0C6X7; recombinant SARS-CoV 3CLpro, quenched FRET peptide cleavage; inhibition, % at 6 µM; 0.14% of 290,000 active; AID 1706; in the data active = inhibition above about 12%
Anthrax LF inh2 = anthrax lethal factor protease inhibition; P15917; multiplex microsphere protease cleavage assay, LF; inhibition, % at 10 µM; 0.12% of 360,000 active; AID 588501; note: plate controls were buffer without enzyme for full effect and enzyme alone for no effect
Target sequence (P15917 whole entry, looked up): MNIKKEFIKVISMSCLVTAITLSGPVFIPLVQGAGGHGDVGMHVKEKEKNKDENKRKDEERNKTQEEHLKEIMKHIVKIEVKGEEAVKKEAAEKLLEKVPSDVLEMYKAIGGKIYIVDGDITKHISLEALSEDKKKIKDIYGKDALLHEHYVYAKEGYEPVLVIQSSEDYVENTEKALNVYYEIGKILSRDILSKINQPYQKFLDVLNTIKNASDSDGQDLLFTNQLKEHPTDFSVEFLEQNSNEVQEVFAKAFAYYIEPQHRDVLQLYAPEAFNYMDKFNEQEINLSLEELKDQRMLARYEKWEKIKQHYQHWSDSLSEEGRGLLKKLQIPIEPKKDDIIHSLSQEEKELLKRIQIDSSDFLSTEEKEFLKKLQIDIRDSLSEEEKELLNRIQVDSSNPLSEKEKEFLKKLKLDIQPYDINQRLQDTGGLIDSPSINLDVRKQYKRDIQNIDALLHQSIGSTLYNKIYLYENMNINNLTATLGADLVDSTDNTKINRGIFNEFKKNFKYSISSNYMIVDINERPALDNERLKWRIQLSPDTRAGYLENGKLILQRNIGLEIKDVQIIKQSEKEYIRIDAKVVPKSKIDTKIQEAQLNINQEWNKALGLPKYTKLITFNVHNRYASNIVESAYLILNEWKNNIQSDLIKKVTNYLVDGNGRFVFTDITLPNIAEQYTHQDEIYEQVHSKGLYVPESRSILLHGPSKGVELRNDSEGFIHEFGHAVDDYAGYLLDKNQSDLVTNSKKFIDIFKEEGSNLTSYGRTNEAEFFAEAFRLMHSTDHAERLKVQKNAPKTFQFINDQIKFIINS
Bead autofluor = counter-screen for toxin protease inhibitors: compound fluorescence | fluorescence intensity (test concentration not listed) | 3.1% of 360,000 active | AID 624483 | compound autofluorescence counterscreen, microsphere flow cytometry; stronger effect = higher value; in the data active = fluorescence intensity above about 16000; inconclusive = no clear call, values can overlap the other calls
BoNT F protease = inhibitors of Botulinum neurotoxin F light chain protease; Multiplex microsphere protease cleavage assay, flow cytometry; inhibition, % at 10 µM; 0.22% of 360,000 active; AID 588497; in the data active = inhibition above about 35%, passing the limit was not always enough; inconclusive = no clear call, values can overlap the other calls; note: plate controls were buffer without enzyme for full effect and enzyme alone for no effect
* hit, by the source's call; ? = inconclusive; / = not tested or not shown. Cut-off read from the data, not from the text of the source, unless noted: active = inhibition above about 30%; inconclusive = no clear call, values can overlap the other calls; inactive = below that.

SMILES	BoNT-A LC inh2	3CLpro inhibitor	Anthrax LF inh2	Bead autofluor	BoNT F protease
COc1ccc(OC)c(Nc2cc(C)nc3ccccc23)c1	0	-1	-2	5526	2
CCN(CC)c1ccc(/C=C(\C#N)C(=O)c2ccc(Br)cc2)cc1	49*	-2	46*	97679*	61*
CC(C)CCNC(=O)c1c(N)n(Cc2ccc3c(c2)OCO3)c2nc3ccccc3nc12	21	-1	5	10113	1
Cc1ccc(-n2c(CSc3nc(C)cc(C)n3)nnc2SCC(=O)NCc2ccco2)cc1	?	-2	-1	22159*	2
CCOC(=O)C1CCCN(Cc2ccccc2OCC)C1 (configuration not stated)	3	3	-4	19086*	0
CCn1c(/C=C/c2ccccc2)nc2ccccc21	1	-3	-3	10220	9
O=C(CCCCCN1C(=O)[C@@H]2Cc3ccccc3CN2C1=O)Nc1ccccc1F	-4	-1	0	6041	-7
CCN(CC)S(=O)(=O)c1ccc(NC2=NS(=O)(=O)c3ccccc32)cc1	0	2	-9	5740	-2
COc1cccc(NC(=O)NCCCSC2CCCCC2)c1	-2	-2	-3	21430*	-4
COc1ccc(CNc2nc3c(c(=O)n(Cc4ccc(Br)cc4)c(=O)n3C)n2C)cc1	-2	-3	-5	20995*	-6
COc1ccc(-c2nc(CN3CCC(C(=O)NC4CC4)CC3)c(C)o2)cc1OC	0	-5	3	5203	5
CCc1ccc(CCC(=O)Nc2sc(C)c(C)c2C(=O)OC)o1	-1	3	-5	21036*	-3
COC(=O)c1ccc(OCC(=O)c2ccc(O)cc2O)cc1	-3	3	-1	24431*	-5
NC(=O)CN1C(=O)C(O)(CC(=O)/C=C\C=C\c2ccccc2)c2ccccc21 (configuration not stated)	0	-4	2	8046	-5
O=C(COC(=O)c1ccc(S(=O)(=O)NCc2ccco2)cc1)Nc1ccc(OC(F)F)cc1	0	9	1	3145	-1
Cc1nn(-c2cc(N3CCCCC3)ccc2[N+](=O)[O-])c(=O)c2ccccc12	?	0	2	21077*	0
COCCNC(=O)c1c(NC(=O)c2ccc(Br)o2)n(Cc2ccccc2)c2nc3ccccc3nc12	35*	4	11	3089	0
O=C(NN1C(=O)/C(=C/c2cccs2)SC1=S)c1ccccc1	10	1	22	8439	41*
CCOCc1c(C(=O)N2CCN(CCOc3ccc(Cl)cc3)CC2)oc2ccccc12	1	/	-2	6602	-2
O=S(=O)(c1ccc(Nc2ccc(-c3ccc4c(c3)OCCO4)nn2)cc1)N1CCCC1	2	1	1	7199	-5
COc1ccc(C2C(=O)N(C3CCCCC3)CC(=O)N2CCc2ccccc2)cc1OC (configuration not stated)	-3	-7	-1	21105*	-5
O=C(COc1ccc(S(=O)(=O)N2CCOCC2)cc1)Nc1ccccc1Cl	1	-2	2	5771	-1
COc1ccc(Cn2nnnc2C(c2cc3ccc(OC)cc3[nH]c2=O)N2CCCCCC2)cc1 (configuration not stated)	6	-1	9	22040*	2
Cn1c(-c2sc3cc(C(F)(F)F)cnc3c2-c2cccs2)n[nH]c1=S	0	-1	-2	4692	2
COC(=O)c1ccc(OCC(=O)NC2CCCCCCC2)cc1	0	/	-1	4280	-12
SMILES	BoNT-A LC inh2	3CLpro inhibitor	Anthrax LF inh2	Bead autofluor	BoNT F protease
COC(=O)c1ccccc1NC(=O)N1c2ccccc2CC1C (configuration not stated)	?	0	-3	20425*	2
COc1ccc2c(c1)CC1(CN2C)C(=O)NC(=O)N(c2ccc(C)cc2)C1=O (configuration not stated)	1	-2	-3	4274	-6
N#Cc1cc(C#N)c(N2CCN(c3cccc(Cl)n3)CC2)nc1N	-14	-6	-11	19498*	-117
CCN(CC)S(=O)(=O)c1ccc(Cl)c(C(=O)NCC2CCCO2)c1 (configuration not stated)	-2	1	-2	7714	2
Nc1c(S(=O)(=O)c2cccs2)c2nc3ccccc3nc2n1Cc1ccccc1	2	1	3	16336*	-2
CC(CN(C)Cc1ccccc1)OC(=O)c1ccccc1F (configuration not stated)	0	0	-1	2593	-2
CN(Cc1nc2ccccc2n1C)C(=O)c1cccs1	-1	-6	-6	22484*	-3
COc1ccc(-n2c(O)c(/C=N/NS(=O)(=O)c3cc(C)ccc3C)c3ccccc3c2=O)cc1OC	-5	2	-2	17279*	0
O=C(Nc1nccs1)C1CC=CCC1 (configuration not stated)	-2	2	-2	5435	1
O=c1nc(N2CCCCC2)nc2n1CCO2	1	1	-1	2533	5
CC(C)(C)c1ccc(C(=O)Nn2c(CCC(=O)O)ccc2-c2cccs2)cc1	-2	2	-1	17160*	0
CCn1c(CSc2nc3ccccc3s2)nnc1SCC(N)=O	-2	-2	0	20063*	-3
CCN(CC)S(=O)(=O)c1ccc(S(=O)(=O)N(CC(=O)Nc2ccccc2)CC2CCCO2)cc1 (configuration not stated)	-4	6	0	17027*	-5
COCCCN1C(=O)C(=O)/C(=C(/O)c2ccc(S(=O)(=O)N3CCCCC3)cc2)C1c1ccc(OC)cc1 (configuration not stated)	0	4	-1	5284	1
Cc1cc(=O)[nH]c(SCCCOc2ccccc2Cl)n1	-2	0	-1	20446*	-1
CC(=O)NNC(=O)CCC(=O)Nc1ccccc1	-1	7	-1	11331	-9
Cc1ccc(S(=O)(=O)/N=C(\Sc2ccccc2)c2ccccc2)cc1	-2	4	0	24784*	-6
CCNC(=O)n1cc(-n2cncn2)c(-c2ccc(Cl)cc2)n1	1	0	2	2026	1
COc1ccc(NC(=O)CSc2nc3ccccc3c(=O)n2CCNC(C)=O)c(OC)c1	-2	-1	-2	9748	-3
NC(=O)N/N=C/c1sc(N2CCCCC2)nc1-c1cccs1	5	/	-10	4855	-17
COc1ccc(CCN(C)C2CCCN(S(=O)(=O)C(C)C)C2)cc1OC (configuration not stated)	?	7	5	3858	?
COCCCn1c(SCc2ccc(OC)cc2)nc2cc(OC)c(OC)cc2c1=N	-1	3	-2	23040*	-3
N/C(=N/OCC(=O)Nc1cccc2ccccc12)c1nonc1N	-2	3	2	17291*	-3
COc1ccc(S(=O)(=O)N2CCC3(CC2)OCCN3S(=O)(=O)c2cccs2)cc1OC	-63	/	-16	20013*	-85
CCN(CC)c1cc2c(c3c1ccn3C)C1CCC2O1 (configuration not stated)	0	/	-11	4476	-5
CCOc1cc(OCC)cc(C(=O)NCCN2CCC(n3c(=O)[nH]c4ccccc43)CC2)c1	0	/	-3	4767	-1
O=C(c1cccs1)n1nc(-c2ccc(Cl)cc2)nc1NCc1ccco1	0	-1	4	6121	-10
CCCCC(CC)C(=O)NCCc1ccc(S(N)(=O)=O)cc1 (configuration not stated)	0	-4	-2	23826*	-1
